For 11 molecules, nuclei count, normalised and p53-positive nuclei, normalised results are on record in PubChem BioAssay AID1508601 (ICCB-Longwood Screening Facility, Harvard Medical School, 2020).

Hit rate of the full screen: of about 5,700 compounds, about 85 (1%) were called active. Rule as the data show it: active = p53-positive nuclei above about 36% (passing the limit was not always enough); inactive = the rest. This excerpt belongs to a sample that is enriched for actives.

Experiment [1] in a line: p53 stabilisation in HPV-positive human cells, imaging, p53-positive nuclei imaging, 24 h, 48 h (AID 1508601). The note with it: 24/48 h.
Experiment [2] addresses Cellular tumor antigen p53 (Homo sapiens) (UniProt P04637). Described as above. The note with it: 24/48 h, stronger effect = higher value.
Where [3] appears, read: measured here: cell number at 24 h, Library stock concentration: 10 mM.
Where [4] appears, read: measured here: cell number at 48 h, Library stock concentration: 10 mM.
Setting [5] is: Library stock concentration: 10 mM.
The mark [6] stands for this setting: measured here: p53 positive nuclei at 24 h, Library stock concentration: 10 mM.
The mark [7] stands for this setting: measured here: cell number at 24 h, concentration not given here.
Where [8] appears, read: measured here: cell number at 48 h, concentration not given here.
Setting [9] is: measured here: p53 positive nuclei at 24 h, concentration not given here.
The mark [10] stands for this setting: measured here: cell number at 24 h, Library stock concentration: 3.33 mM.
Setting [11] is: measured here: cell number at 48 h, Library stock concentration: 3.33 mM.
Where [12] appears, read: Library stock concentration: 3.33 mM.
Setting [13] is: measured here: p53 positive nuclei at 24 h, Library stock concentration: 3.33 mM.

Cellular tumor antigen p53 (Homo sapiens), sequence (P04637 whole entry, looked up): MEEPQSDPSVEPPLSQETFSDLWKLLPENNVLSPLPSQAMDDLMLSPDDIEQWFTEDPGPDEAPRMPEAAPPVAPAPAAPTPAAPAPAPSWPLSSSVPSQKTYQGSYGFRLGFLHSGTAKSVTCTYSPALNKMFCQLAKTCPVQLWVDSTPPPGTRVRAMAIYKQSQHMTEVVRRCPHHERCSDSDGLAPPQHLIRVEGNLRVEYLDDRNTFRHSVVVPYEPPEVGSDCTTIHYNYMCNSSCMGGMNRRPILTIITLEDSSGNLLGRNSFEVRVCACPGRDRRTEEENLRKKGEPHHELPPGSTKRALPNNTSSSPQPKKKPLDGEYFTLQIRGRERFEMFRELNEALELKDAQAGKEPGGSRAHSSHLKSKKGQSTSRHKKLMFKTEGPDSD

Consider `O=C(O)c1ccccc1SC1=NS(=O)(=O)c2ccccc21`, for which the nuclei count, normalised in experiment [1] (measured here: cell number at 24 h, Library stock concentration: 500 nM) stood at 117%; in experiment [1] (measured here: cell number at 24 h, Library stock concentration: 1.5 uM), 119%; in experiment [1] (measured here: cell number at 24 h, Library stock concentration: 4.6 uM) it was 119%; in experiment [1] (measured here: cell number at 24 h, Library stock concentration: 13.7 uM), 120%; in experiment [1] (measured here: cell number at 24 h, Library stock concentration: 41 uM), 125%; in experiment [1] (measured here: cell number at 24 h, Library stock concentration: 123 uM), 126%. The nuclei count, normalised in experiment [1] (measured here: cell number at 24 h, Library stock concentration: 370 uM) is 125%; in experiment [1] (measured here: cell number at 24 h, Library stock concentration: 1.111 mM), 119%; in experiment [1] (measured here: cell number at 24 h, Library stock concentration: 3.333 mM), 120%; in experiment [1] (setting [3]), 112%; in experiment [1] (measured here: cell number at 48 h, Library stock concentration: 500 nM), 123%; in experiment [1] (measured here: cell number at 48 h, Library stock concentration: 1.5 uM), 121%. Besides, the nuclei count, normalised in experiment [1] (measured here: cell number at 48 h, Library stock concentration: 4.6 uM) was found to be 126%; in experiment [1] (measured here: cell number at 48 h, Library stock concentration: 13.7 uM) it was 116%; in experiment [1] (measured here: cell number at 48 h, Library stock concentration: 41 uM), 127%; in experiment [1] (measured here: cell number at 48 h, Library stock concentration: 123 uM), 121%; in experiment [1] (measured here: cell number at 48 h, Library stock concentration: 370 uM), 120%; in experiment [1] (measured here: cell number at 48 h, Library stock concentration: 1.111 mM), 117%. Besides, the nuclei count, normalised in experiment [1] (measured here: cell number at 48 h, Library stock concentration: 3.333 mM) was found to be 122%; in experiment [1] (setting [4]) it was 111%. The p53-positive nuclei, normalised in experiment [2] (Library stock concentration: 500 nM) was -0.176% (inactive); in experiment [2] (Library stock concentration: 1.5 uM), 0.0563% (inactive); in experiment [2] (Library stock concentration: 4.6 uM) it was -0.0688% (inactive); in experiment [2] (Library stock concentration: 13.7 uM), 0.0271% (inactive); in experiment [2] (Library stock concentration: 41 uM) it was -0.248% (inactive); in experiment [2] (Library stock concentration: 123 uM), -0.212% (inactive). The p53-positive nuclei, normalised in experiment [2] (Library stock concentration: 370 uM) is 0.0436% (inactive); in experiment [2] (Library stock concentration: 1.111 mM) it was 0.133% (inactive); in experiment [2] (Library stock concentration: 3.333 mM), -0.102% (inactive); in experiment [2] (setting [5]), 0.0746% (inactive); in experiment [2] (measured here: p53 positive nuclei at 24 h, Library stock concentration: 500 nM) it was -0.148%; in experiment [2] (measured here: p53 positive nuclei at 24 h, Library stock concentration: 1.5 uM) it was -0.0949%. Also, the p53-positive nuclei, normalised in experiment [2] (measured here: p53 positive nuclei at 24 h, Library stock concentration: 4.6 uM) is -0.0339%; in experiment [2] (measured here: p53 positive nuclei at 24 h, Library stock concentration: 13.7 uM), -0.0316%; in experiment [2] (measured here: p53 positive nuclei at 24 h, Library stock concentration: 41 uM), -0.148%; in experiment [2] (measured here: p53 positive nuclei at 24 h, Library stock concentration: 123 uM), -0.148%; in experiment [2] (measured here: p53 positive nuclei at 24 h, Library stock concentration: 370 uM), -0.0409%; in experiment [2] (measured here: p53 positive nuclei at 24 h, Library stock concentration: 1.111 mM), -0.0917%. For the same molecule, the p53-positive nuclei, normalised in experiment [2] (measured here: p53 positive nuclei at 24 h, Library stock concentration: 3.333 mM) is -0.0904%; in experiment [2] (setting [6]) it was -0.0218%.
As to `O=C(CCn1cnnn1)N1CCc2[nH]nc(-c3ccc4c(c3)OCO4)c2C1`, the nuclei count, normalised in experiment [1] (setting [7]) was 107%; in experiment [1] (setting [8]) it was 111%. Further, the figures for the p53-positive nuclei, normalised in experiment [2] (concentration not given here) and in experiment [2] (setting [9]) were 0.266% (inactive) and 0.111%, respectively.
With `Cc1ccc([N+](=O)[O-])cc1S(=O)(=O)N(C)N=Cc1cnc2ccc(Br)cn12`, the nuclei count, normalised in experiment [1] (setting [10]) came to 17.7%; in experiment [1] (setting [11]), 14.7%. The p53-positive nuclei, normalised in experiment [2] (setting [12]) is 14.4% (inactive); in experiment [2] (setting [13]), 4.1%.
On the same counts, the results for `CCc1c2c(nc3ccc(OC(=O)N4CCC(N5CCCCC5)CC4)cc13)-c1cc3c(c(=O)n1C2)COC(=O)[C@@]3(O)CC` are 44.3%, 30.6%, -0.157% (inactive) and -0.474%.
On to `Cn1cc(C2=C(c3cn(CCCSC(=N)N)c4ccccc34)C(=O)NC2=O)c2ccccc21`, for which the nuclei count, normalised in experiment [1] (measured here: cell number at 24 h, Library stock concentration: 80 uM) was determined as 108%; in experiment [1] (measured here: cell number at 24 h, Library stock concentration: 400 uM), 104%; in experiment [1] (measured here: cell number at 24 h, Library stock concentration: 2 mM), 97.9%; in experiment [1] (setting [10]), 68.3%; in experiment [1] (setting [3]), 38.8%; in experiment [1] (setting [7]), 102%. Besides, the nuclei count, normalised was 114% in experiment [1] (measured here: cell number at 48 h, Library stock concentration: 80 uM); 111% in experiment [1] (measured here: cell number at 48 h, Library stock concentration: 400 uM); 98.9% in experiment [1] (measured here: cell number at 48 h, Library stock concentration: 2 mM); 63.6% in experiment [1] (setting [11]); 29% in experiment [1] (setting [4]); 104% in experiment [1] (setting [8]). Also, the p53-positive nuclei, normalised in experiment [2] (Library stock concentration: 80 uM) is 0.143% (inactive); in experiment [2] (Library stock concentration: 400 uM), -0.08% (inactive); in experiment [2] (Library stock concentration: 2 mM) it was 3.66% (inactive); in experiment [2] (setting [12]), 23.8% (inactive); in experiment [2] (setting [5]), 70.5% (active); in experiment [2] (concentration not given here), 0.319% (inactive). Moreover, the p53-positive nuclei, normalised in experiment [2] (measured here: p53 positive nuclei at 24 h, Library stock concentration: 80 uM) is -0.111%; in experiment [2] (measured here: p53 positive nuclei at 24 h, Library stock concentration: 400 uM), -0.0611%; in experiment [2] (measured here: p53 positive nuclei at 24 h, Library stock concentration: 2 mM), 3.9%; in experiment [2] (setting [13]), 33.8%; in experiment [2] (setting [6]), 47.3%; in experiment [2] (setting [9]), 0.487%.
For the molecule `CN(C)CCCn1cc(C2=C(c3c[nH]c4ccccc34)C(=O)NC2=O)c2ccccc21`, the values for the nuclei count, normalised in experiment [1] (setting [10]) and in experiment [1] (setting [11]) were 108% and 105%, respectively. In addition, the p53-positive nuclei, normalised in experiment [2] (setting [12]) was 0.0456% (inactive); in experiment [2] (setting [13]), -0.293%.
For the molecule `Cn1cc(C2=C(c3cn(CCCN)c4ccccc34)C(=O)NC2=O)c2ccccc21`, the nuclei count, normalised in experiment [1] (setting [7]) came to 114%; in experiment [1] (setting [8]), 106%. Besides, the p53-positive nuclei, normalised in experiment [2] (concentration not given here) is 0.117% (inactive); in experiment [2] (setting [9]), 0.12%.
On the same counts, the results for `Cc1nsc(NC(=O)NCCC2CCCCCC2)n1` are 106%, 112%, -0.14% (inactive) and -0.0933%.
`CC1(C)OC2C[C@H]3[C@@H]4CCC5=CC(=O)CC[C@]5(C)[C@]4(F)C(O)C[C@]3(C)[C@@]2(C(=O)CCl)O1` (stereo not given in full): the nuclei count, normalised in experiment [1] (setting [10]) came out at 80.9%; in experiment [1] (setting [11]), 80.1%. The p53-positive nuclei, normalised was -0.151% (inactive) in experiment [2] (setting [12]) and -0.267% in experiment [2] (setting [13]).
On the same counts, the results for `O=C1O[C@H](C(O)CO)C(O)C1O` (stereo not given in full) are 110%, 103%, -0.204% (inactive) and -0.283%.
In the case of `COc1ccc(F)c(F)c1C(=O)c1cnc(NC2CCN(S(C)(=O)=O)CC2)nc1N`, the nuclei count, normalised in experiment [1] (setting [10]) is 43.7%; in experiment [1] (setting [11]) it was 27.7%. The p53-positive nuclei, normalised is 67.1% (active) in experiment [2] (setting [12]) and 73.8% in experiment [2] (setting [13]).
